Measured values: PubChem BioAssay (NCATS)
Inconclusive results are not listed. Activity calls are given as the source filed them. Calls follow the shape of the dose curve; as a rule, active = well fitted cell-killing curve with a large enough effect; inconclusive = small, poorly fitted or top-dose-only effect, or effect the other way; inactive = no such curve, though single readings can be large or run the other way.

How the values were obtained:
[1] = Quantitative High-Throughput drug screen in 47 multiple myeloma cell lines against the NCATS MIPE library collection: FR4_PLB cell viability assay (AID 1918924; also: nearly all actives have a fitted effect of over 35% in size)
How it was run: (§1)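 Inhibition of cell viability is measured here. Each line was plated at 500 cells per well, treated with MIPE 4.0 drugs, kept 48 hours at 37C, then assayed for ATP content by CellTiter-Glo luminescence.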

[2] = Quantitative High-Throughput drug screen in 47 multiple myeloma cell lines against the NCATS MIPE library collection: EJM_DSMZ cell viability assay (AID 1918926; also: nearly all actives have a fitted effect of over 30% in size)
How it was run: (§2)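 Luminescent ATP measurement with CellTiter-Glo gives viability, scaled between DMSO-only wells (100%) and media-only wells (0%). Cells, 500 per well, faced library compounds for 48 hours at 37C.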

[3] = Quantitative High-Throughput drug screen in 47 multiple myeloma cell lines against the NCATS MIPE library collection: ARP1_JJKsccF8 cell viability assay (AID 1918928; also: nearly all actives have a fitted effect of over 40% in size)
How it was run: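 Myeloma cells, 500 per well, were exposed to MIPE 4.0 drugs by pin transfer for 48 h at 37 °C, 5% CO2. Viability was read as ATP luminescence with CellTiter-Glo, normalised to DMSO-only (100%) and medium-only (0%) wells.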

[4] = Quantitative High-Throughput drug screen in 47 multiple myeloma cell lines against the NCATS MIPE library collection: ARD_JJKsccE7 cell viability assay (AID 1918929)
How it was run: as §2

[5] = Quantitative High-Throughput drug screen in 47 multiple myeloma cell lines against the NCATS MIPE library collection: Karpas620_DSMZ cell viability assay (AID 1918959); also: nearly all actives have a fitted effect of over 30% in size
How it was run: as §1

[6] = Quantitative High-Throughput drug screen in 47 multiple myeloma cell lines against the NCATS MIPE library collection: Delta47_JCRB cell viability assay (AID 1918925; also: nearly all actives have a fitted effect of over 45% in size)
How it was run: as §2

[7] = Quantitative High-Throughput drug screen in 47 multiple myeloma cell lines against the NCATS MIPE library collection: AMO1_DSMZ cell viability assay (AID 1918927; also: nearly all actives have a fitted effect of over 30% in size)
How it was run: as §2
Potency is read from the fitted curve at half-maximal effect.

Compound	Potency [1]	Potency [2]	Potency [3]	Potency [4]	Potency [5]	Potency [6]	Potency [7]
CO[C@H]1/C=C\O[C@@]2(C)Oc3c(C)c(O)c4c(O)c(c(C=NN5CCN(C6CCCC6)CC5)c(O)c4c3C2=O)NC(=O)C(C)=CC=C[C@H](C)[C@H](O)[C@@H](C)[C@@H](O)[C@@H](C)[C@H](OC(C)=O)[C@H]1C	0.372 µM (active)	0.833 µM (active)	10.5 µM (active)	1.05 µM (active)	0.264 µM (active)	–	–
Cc1cc(CS(=O)(=O)c2ccccc2)cc(OCc2ccc(CN3CCC[C@H]3CO)cc2)c1	–	inactive	–	–	14.8 µM (active)	14.8 µM (active)	14.8 µM (active)
CC[C@H](C)n1cc(C)c2c(C(=O)NCc3c(C)cc(C)[nH]c3=O)cc(-c3ccc(N4CCNCC4)nc3)cc21	–	20.9 µM (active)	–	–	inactive	20.9 µM (active)	inactive
COc1cc(Cl)cn2c(-c3cccc(NC4CNC4)n3)cnc12	–	–	inactive	16.6 µM (active)	–	20.9 µM (active)	5.26 µM (active)
OCCn1cc(-c2ccc3c(c2)CCC3=NO)c(-c2ccncc2)n1	inactive	inactive	inactive	13.2 µM (active)	–	–	–
C[C@@H]1CC=CC=CC=CC=C[C@@H](O[C@@H]2O[C@H](C)[C@@H](O)[C@H](N)[C@H]2O)C[C@@H]2O[C@](O)(C[C@@H](O)C[C@@H]3O[C@@H]3C=CC(=O)O1)C[C@H](O)[C@@H]2C(=O)O	–	inactive	4.18 µM (active)	inactive	inactive	11.8 µM (active)	inactive
NCc1c[nH]c(=S)n1[C@H]1CCc2c(F)cc(F)cc2C1	14.8 µM (active)	–	18.7 µM (active)	26.4 µM (active)	–	–	20.9 µM (active)
CC(=O)O[C@]1(C(C)=O)CC[C@H]2[C@@H]3C=C(Cl)C4=CC(=O)[C@@H]5C[C@H]5[C@]4(C)[C@@H]3CC[C@@]21C	–	11.8 µM (active)	–	23.5 µM (active)	–	8.33 µM (active)	10.5 µM (active)
C[C@H]1[C@H](O)O[C@@H]2O[C@@]3(C)CC[C@@H]4[C@H](C)CC[C@@H]1[C@@]24OO3	6.62 µM (active)	–	1.66 µM (active)	4.18 µM (active)	5.26 µM (active)	–	–
C=C1[C@H](n2cnc3c(=O)[nH]c(N)nc32)C[C@H](O)[C@H]1CO	–	inactive	–	9.35 µM (active)	–	3.32 µM (active)	18.7 µM (active)
Cc1nc(NC(=O)N2CCC[C@@H]2C(N)=O)sc1-c1csc(C(C)(C)C)n1	–	8.33 µM (active)	6.62 µM (active)	0.372 µM (active)	14.8 µM (active)	3.32 µM (active)	5.26 µM (active)
CO[C@H]1C=CO[C@@]2(C)Oc3c(C)c(O)c4c(O)c(c(C=NN5CCN(C)CC5)c(O)c4c3C2=O)NC(=O)C(C)=CC=C[C@H](C)[C@H](O)[C@@H](C)[C@@H](O)[C@@H](C)[C@H](OC(C)=O)[C@H]1C	inactive	–	–	inactive	inactive	–	5.98 µM (active)
CCCCC[C@H](O)C=C[C@H]1[C@H](O)CC(=O)[C@H]1CCCCCCC(=O)O	–	inactive	23.5 µM (active)	inactive	inactive	inactive	inactive
CN(C)S(=O)(=O)c1ccc2c(c1)C(=Cc1cc3c([nH]1)CCCC3)C(=O)N2	–	4.69 µM (active)	–	8.33 µM (active)	1.87 µM (active)	2.96 µM (active)	–
CN[C@@H]1CN(c2ccc3c(=O)c(C(=O)O)cn(-c4nccs4)c3n2)C[C@@H]1OC	–	–	1.82 µM (active)	inactive	inactive	5.75 µM (active)	0.812 µM (active)
O=S(=O)(NCCNCC=Cc1ccc(Br)cc1)c1cccc2cnccc12	–	–	16.6 µM (active)	10.5 µM (active)	20.9 µM (active)	14.8 µM (active)	16.6 µM (active)
Cc1ccc(NC(=O)Nc2cc(C(F)(F)F)ccc2F)cc1Nc1ccc2c(c1)NC(=O)C2=Cc1ccc[nH]1	–	26.4 µM (active)	–	3.32 µM (active)	5.26 µM (active)	4.69 µM (active)	4.18 µM (active)
CCNC(=O)Nc1ccc(Oc2ncnc(N)c2C=NOC)cc1Cl	3.72 µM (active)	–	20.9 µM (active)	5.9 µM (active)	4.69 µM (active)	–	2.96 µM (active)
CNc1nc(-c2ccc3c(N)n[nH]c3c2)cc(N2C[C@@H](C(=O)NC3CCCCC3)CC[C@@H]2C)n1	–	–	11.8 µM (active)	8.33 µM (active)	20.9 µM (active)	–	20.9 µM (active)
CCC(=O)OCC(=O)[C@@]1(OC(=O)CC)[C@@H](C)C[C@@H]2[C@H]3CCC4=CC(=O)C=C[C@]4(C)[C@@]3(F)[C@@H](O)C[C@@]21C	–	–	–	2.09 µM (active)	2.35 µM (active)	inactive	9.35 µM (active)
COc1ccc2cc1Oc1ccc(cc1)C[C@H]1c3cc(c(OC)cc3CCN1C)Oc1c(OC)c(OC)cc3c1[C@H](C2)N(C)CC3	–	–	–	6.62 µM (active)	5.26 µM (active)	–	7.43 µM (active)

Compound	Potency [1]	Potency [2]	Potency [3]	Potency [4]	Potency [5]	Potency [6]	Potency [7]
O=C(c1ccc(F)c(F)c1Nc1ccc(I)cc1F)N1CC(O)([C@H]2CCCCN2)C1	–	–	–	10.5 µM (active)	0.105 µM (active)	20.9 µM (active)	3.32 µM (active)
O=C(c1ccc(C=Cc2n[nH]c3ccccc23)cc1)N1CCNCC1	–	20.9 µM (active)	13.2 µM (active)	1.32 µM (active)	–	–	–
CC1C(=O)OC2C(O)C34C5CC(C(C)(C)C)C36C(OC(=O)C6O)OC4(C(=O)O5)C12O (configuration not stated)	–	inactive	–	inactive	inactive	–	–
CO[C@H]1/C=C\O[C@@]2(C)Oc3c(C)c(O)c4c(O)c(c5c(nc6cc(C)ccn65)c4c3C2=O)NC(=O)C(C)=CC=C[C@H](C)[C@H](O)[C@@H](C)[C@@H](O)[C@@H](C)[C@H](OC(C)=O)[C@H]1C	–	–	–	18.7 µM (active)	18.7 µM (active)	11.8 µM (active)	16.6 µM (active)
C[C@@H]1[C@H](C)CC[C@]2(C(=O)O)CC[C@]3(C)C(=CC[C@@H]4[C@@]5(C)CC[C@H](O)C(C)(C)[C@H]5CC[C@]43C)[C@@H]12	–	–	–	inactive	inactive	–	inactive
C[C@]12C=CC(=O)C=C1CC[C@@H]1[C@@H]2[C@@H](O)C[C@@]2(C)[C@@H]1CC[C@]2(O)C(=O)CO	–	inactive	–	–	inactive	–	–
CC(O)=C(C#N)C(=O)Nc1ccc(C(F)(F)F)cc1	–	–	–	–	inactive	–	6.62 µM (active)
Cc1c(-c2cccc3c(CCCOc4cccc5ccccc45)c(C(=O)O)n(Cc4cccnc4)c23)c(COc2ccc(N3CCN([S+](=O)([O-])N(C)C)CC3)cc2)nn1C	–	14.8 µM (active)	–	inactive	inactive	–	inactive
CN1[C@H]2CC[C@H]1CC(OC(=O)c1c[nH]c3ccccc13)C2 (some centres not stated)	–	inactive	–	–	inactive	–	inactive
C#C[C@]1(O)CC[C@H]2[C@H]3CCc4cc(OC)ccc4[C@H]3CC[C@@]21C	–	13.2 µM (active)	inactive	23.5 µM (active)	–	–	26.4 µM (active)
N=C1SC(=Cc2ccc(-c3ccc4c(c3)C(=O)NC4=O)o2)C(=O)N1c1ccc(Br)cc1	–	4.18 µM (active)	3.32 µM (active)	–	inactive	–	inactive
CC(C)c1onc(-c2c(Cl)cccc2Cl)c1COc1ccc(C=Cc2cccc(C(=O)O)c2)c(Cl)c1	–	inactive	inactive	–	inactive	–	inactive
O=C(Nc1cccc2c(=O)cc(-c3nn[nH]n3)oc12)c1ccc(OCCCCc2ccccc2)cc1	–	inactive	–	–	–	–	–
CN[C@@H]1[C@@H](O)[C@@H](O[C@@H]2[C@@H](O)[C@H](O[C@H]3O[C@H](CN)[C@@H](O)[C@H](O)[C@@H]3O)[C@@H](N)C[C@@H]2NC(=O)[C@@H](O)CN)OC[C@]1(C)O	–	inactive	–	inactive	inactive	–	inactive
OC[C@H]1O[C@@H](O[C@H]2[C@@H](O)[C@@](O)(CO)O[C@@H]2CO)[C@H](O)[C@@H](O)[C@@H]1O	–	inactive	inactive	inactive	inactive	–	inactive
CCOC(=O)[C@H]1O[C@H]1C(=O)N[C@@H](CC(C)C)C(=O)NCCC(C)C	–	inactive	–	inactive	–	–	inactive
CCCCN(CCCC)CC(O)c1cc(Cl)cc2c1-c1ccc(Cl)cc1C2=Cc1ccc(Cl)cc1 (configuration not stated)	–	16.6 µM (active)	–	inactive	inactive	–	inactive
C=CC[N+]1([C@H]2C[C@H]3[C@@H]4CC[C@H]5C[C@H](O)[C@@H](N6CCOCC6)C[C@]5(C)[C@@H]4CC[C@]3(C)[C@H]2OC(C)=O)CCCC1	–	–	–	inactive	inactive	inactive	–
CN(C)CCOc1ccc(C(=C(CCCl)c2ccccc2)c2ccccc2)cc1	–	18.7 µM (active)	inactive	inactive	–	–	inactive
CC(=O)N1CCN(c2ccc(OCc3nn(C)c(C)c3-c3cccc4c(CCCOc5cc(C)c(Cl)c(C)c5)c(C(=O)O)n(Cc5cccnc5)c34)cc2)CC1	–	20.9 µM (active)	–	20.9 µM (active)	26.4 µM (active)	–	6.62 µM (active)
